{"source": "PubChem BioAssay (NCATS)", "key": {"Tov-21-G": {"system": "Tov-21-G", "experiment": "Primary qHTS to identify gynecologic anti-cancer compounds using libraries of approved drugs and bioactive compounds (AID 1345084); also: nearly all actives have a fitted effect of over 55% in size; also: potency is read from the fitted curve at half-maximal effect", "conditions": "Gynecologic cancer cell panel viability, ATPlite luminescence, 48 h; series mostly up to 57.5 µM", "in_short": "(§1)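 Luminescence from the ATPlite ATP-monitoring reagent indicates viable cell number; lower signal means cytotoxicity. Cells received compound 16 h after seeding and were exposed for 48 h across five concentrations.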"}, "Tov112D": {"system": "Tov112D", "experiment": "Primary qHTS to identify gynecologic anti-cancer compounds using libraries of approved drugs and bioactive compounds (AID 1345084)", "conditions": "Gynecologic cancer cell panel viability, ATPlite luminescence, 48 h; series mostly up to 57.5 µM", "in_short": "as §1"}}, "note": "Records with an inconclusive call do not appear. A call without a number means that no potency is given here. The source made the active and inactive calls. Calls follow the shape of the dose curve; as a rule, active = well fitted cell-killing curve with a large enough effect; inconclusive = small, poorly fitted or top-dose-only effect, or effect the other way; inactive = flat fitted curve, though single readings scatter. *1 amine or outer side, *2 acyl side, *3 side chain or, on linkers, in order; H or OH if unused. Where a SMILES comes first, the peptide text is derived from it. Bridges are numbered along the chain shown (N, C = ends). [ ]: non-standard residue; d: D form. The star is where a group is joined. pTerphenylCO(4''-OnC5H11) = CCCCCOc1ccc(-c2ccc(-c3ccc(C(=O)*)cc3)cc2)cc1; Orn(4R-OH,5R-OH) = O=C([C@H](C[C@@H](O)[C@@H](O)N[*:3])N[*:1])[*:2]; hTyr(3S-OH,4S-OH) = N[C@H](C(=O)O)[C@H](O)[C@@H](O)c1ccc(O)cc1; Pro(3S-OH,4S-Me) = C[C@H]1CN[C@H](C(=O)O)[C@H]1O; Hyp = O=C(O)[C@@H]1C[C@@H](O)CN1"}
{"smiles": "O=C(O)c1cc(N(Cc2ccc(C3CCCCC3)cc2)C(=O)c2ccc(Oc3ccccc3)cc2)ccc1O", "values": [{"measurement": "Potency", "setting": "Tov-21-G", "result": "inactive"}, {"measurement": "Potency", "setting": "Tov112D", "result": "inactive"}]}
{"smiles": "CCC(CC)C(=O)OC12C(OC(=O)C(C)C)C(C)C3(O)C(C=C(CO)CC4(O)C(=O)C(C)=CC43)C1C2(C)C", "note": "(configuration not stated)", "values": [{"measurement": "Potency", "setting": "Tov-21-G", "result": "inactive"}, {"measurement": "Potency", "setting": "Tov112D", "result": "inactive"}]}
{"smiles": "Cc1cc(-c2cc(OC(=O)c3ccccc3)ccc2Cl)cc2nnc(Nc3ccc(OCCN4CCCC4)cc3)nc12", "values": [{"measurement": "Potency", "setting": "Tov-21-G", "result": "inactive"}, {"measurement": "Potency", "setting": "Tov112D", "result": "inactive"}]}
{"smiles": "N#Cc1cc(-c2ccnc(Nc3ccc(N4CCOCC4)cc3)n2)ccc1OC1CCOCC1", "values": [{"measurement": "Potency", "setting": "Tov-21-G", "result": "inactive"}, {"measurement": "Potency", "setting": "Tov112D", "result": "inactive"}]}
{"smiles": "CC(C)(C)c1ccc(C(=O)Nc2cn3cc(-n4ccnc4)ccc3n2)cc1", "values": [{"measurement": "Potency", "setting": "Tov-21-G", "result": "inactive"}, {"measurement": "Potency", "setting": "Tov112D", "result": "inactive"}]}
{"smiles": "CC(C)CCNC(=O)c1ccc2c(c1)nc(Nc1n[nH]c3ccc(-c4ccccc4OC(F)(F)F)cc13)n2C1CCC(O)CC1", "note": "(configuration not stated)", "values": [{"measurement": "Potency", "setting": "Tov-21-G", "result": "inactive"}, {"measurement": "Potency", "setting": "Tov112D", "result": "inactive"}]}
{"smiles": "CC(C)(N)c1ncc(-c2ccc(OC(F)(F)F)cc2)[nH]1", "values": [{"measurement": "Potency", "setting": "Tov-21-G", "result": "inactive"}, {"measurement": "Potency", "setting": "Tov112D", "result": "inactive"}]}
{"smiles": "C=C1CCC2C(C)(C)CCCC2(C)C1CC/C(C)=C\\CO", "note": "(configuration not stated)", "values": [{"measurement": "Potency", "setting": "Tov-21-G", "result": "inactive"}, {"measurement": "Potency", "setting": "Tov112D", "result": "inactive"}]}
{"smiles": "COc1c2c(nc3occc13)C(CC=C(C)C)(OC)C(O)CC2", "note": "(configuration not stated)", "values": [{"measurement": "Potency", "setting": "Tov-21-G", "result": "inactive"}, {"measurement": "Potency", "setting": "Tov112D", "result": "inactive"}]}
{"smiles": "CC(C)OC(=O)N1CCC(Oc2ncnc3c2cnn3-c2ccc(S(C)(=O)=O)cc2F)CC1", "values": [{"measurement": "Potency", "setting": "Tov-21-G", "result": "inactive"}, {"measurement": "Potency", "setting": "Tov112D", "result": "inactive"}]}
{"smiles": "CC(=O)O[C@@H]1C[C@@]23C[C@@]24CC[C@H](O[C@@H]2OC[C@H](O)[C@H](O)[C@H]2O)C(C)(C)[C@@H]4CC[C@H]3[C@]2(C)[C@@H](O)C34O[C@H](C[C@@H](C)[C@@H]3[C@@]12C)[C@@H](C(C)(C)O)O4", "values": [{"measurement": "Potency", "setting": "Tov-21-G", "result": "inactive"}, {"measurement": "Potency", "setting": "Tov112D", "result": "inactive"}]}
{"smiles": "C=C1[C@H]2CC[C@H](C(=O)O)[C@@]23CC[C@H](C3)C1(C)C", "values": [{"measurement": "Potency", "setting": "Tov-21-G", "result": "inactive"}, {"measurement": "Potency", "setting": "Tov112D", "result": "inactive"}]}
{"smiles": "Cc1ccnn1-c1ccc(C(=O)N2CCN(S(=O)(=O)c3ccc(Cl)c(C(F)(F)F)c3)CC2)cc1", "values": [{"measurement": "Potency", "setting": "Tov-21-G", "result": "inactive"}, {"measurement": "Potency", "setting": "Tov112D", "result": "inactive"}]}
{"smiles": "CC(C)=CCc1cc2c(cc1O)OC[C@H]1c3ccc(O)cc3O[C@@H]21", "values": [{"measurement": "Potency", "setting": "Tov-21-G", "result": "inactive"}, {"measurement": "Potency", "setting": "Tov112D", "result": "inactive"}]}
{"smiles": "O=C(c1ccccn1)N(Cc1cccs1)C1(C(=O)NC2CCCCC2)CCCCC1", "values": [{"measurement": "Potency", "setting": "Tov-21-G", "result": "inactive"}, {"measurement": "Potency", "setting": "Tov112D", "result": "inactive"}]}
{"smiles": "COc1ccc(C#Cc2ccc(C(=O)N3CCC[C@@H](CO)C3)cc2)cc1", "values": [{"measurement": "Potency", "setting": "Tov-21-G", "result": "inactive"}, {"measurement": "Potency", "setting": "Tov112D", "result": "inactive"}]}
{"smiles": "CCCCCOc1ccc(-c2ccc(-c3ccc(C(=O)N[C@H]4C[C@@H](O)[C@@H](O)NC(=O)[C@@H]5[C@@H](O)[C@@H](C)CN5C(=O)[C@H]([C@@H](C)O)NC(=O)[C@H]([C@H](O)[C@@H](O)c5ccc(O)cc5)NC(=O)[C@@H]5C[C@@H](O)CN5C(=O)[C@H]([C@@H](C)O)NC4=O)cc3)cc2)cc1", "note": "({pTerphenylCO(4''-OnC5H11)}-[Orn(4R-OH,5R-OH)]T[Hyp][hTyr(3S-OH,4S-OH)]T[Pro(3S-OH,4S-Me)]; lactam 1-C)", "values": [{"measurement": "Potency", "setting": "Tov-21-G", "result": "inactive"}, {"measurement": "Potency", "setting": "Tov112D", "result": "inactive"}]}
{"smiles": "CN(C)C(=O)C(=O)c1cn(C)c2cc(Cl)c(C(=O)N3CCC(Cc4ccc(F)cc4)CC3)cc12", "values": [{"measurement": "Potency", "setting": "Tov-21-G", "result": "inactive"}, {"measurement": "Potency", "setting": "Tov112D", "result": "inactive"}]}
{"smiles": "COc1ccc(CNCc2cccc3ccccc23)cc1", "values": [{"measurement": "Potency", "setting": "Tov-21-G", "result": "inactive"}, {"measurement": "Potency", "setting": "Tov112D", "result": "inactive"}]}
{"smiles": "CCn1c(N)c(C(=O)NC)c(=O)c2ccc(C#CC(C)(O)COC)nc21", "note": "(configuration not stated)", "values": [{"measurement": "Potency", "setting": "Tov-21-G", "result": "inactive"}, {"measurement": "Potency", "setting": "Tov112D", "result": "inactive"}]}
{"smiles": "C=C1CC[C@@H]2[C@](C)(CO)[C@H](O)CC[C@@]2(C)[C@@H]1CC(O)C1=CCOC1=O", "note": "(some centres not stated)", "values": [{"measurement": "Potency", "setting": "Tov-21-G", "result": "inactive"}, {"measurement": "Potency", "setting": "Tov112D", "result": "inactive"}]}
{"smiles": "COc1cc2nc(C3CC3)nc(N3CCN(c4ccccc4OC)CC3)c2cc1OC", "values": [{"measurement": "Potency", "setting": "Tov-21-G", "result": "inactive"}, {"measurement": "Potency", "setting": "Tov112D", "result": "inactive"}]}
{"smiles": "COc1nc2ccc(Br)cc2cc1[C@@H](c1ccccc1)[C@@](O)(CCN(C)C)c1cccc2ccccc12", "values": [{"measurement": "Potency", "setting": "Tov-21-G", "result": "inactive"}, {"measurement": "Potency", "setting": "Tov112D", "result": "inactive"}]}
{"smiles": "CC(=O)[C@H]1CC[C@H]2[C@@H]3CC=C4C[C@@H](OS(=O)(=O)O)CC[C@]4(C)[C@H]3CC[C@]12C", "values": [{"measurement": "Potency", "setting": "Tov-21-G", "result": "inactive"}, {"measurement": "Potency", "setting": "Tov112D", "result": "inactive"}]}
{"smiles": "O=c1[nH]cnc2c([C@@H]3N[C@H](CO)[C@@H](O)[C@H]3O)c[nH]c12", "values": [{"measurement": "Potency", "setting": "Tov-21-G", "result": "inactive"}, {"measurement": "Potency", "setting": "Tov112D", "result": "inactive"}]}
{"smiles": "COc1cc(C(N)=O)nc(-c2ccccn2)c1O", "values": [{"measurement": "Potency", "setting": "Tov-21-G", "result": "inactive"}, {"measurement": "Potency", "setting": "Tov112D", "result": "inactive"}]}
{"smiles": "Cc1ccc(S(=O)(=O)NCc2ccc(C(=O)NCCN(Cc3ccccc3)C(C)C)cc2)cc1", "values": [{"measurement": "Potency", "setting": "Tov-21-G", "result": "inactive"}, {"measurement": "Potency", "setting": "Tov112D", "result": "inactive"}]}
{"smiles": "C#CCNCc1cc2cc(OCc3ccccc3)ccc2[nH]1", "values": [{"measurement": "Potency", "setting": "Tov-21-G", "result": "inactive"}, {"measurement": "Potency", "setting": "Tov112D", "result": "inactive"}]}
{"smiles": "O=C(Nc1cccnc1)c1cc(-c2ccnc(F)c2)ccc1OCc1ccccc1", "values": [{"measurement": "Potency", "setting": "Tov-21-G", "result": "inactive"}, {"measurement": "Potency", "setting": "Tov112D", "result": "inactive"}]}
{"smiles": "COc1ccccc1N1CCN(CC(C(=O)NC(C)(C)C)c2ccccc2)CC1", "note": "(configuration not stated)", "values": [{"measurement": "Potency", "setting": "Tov-21-G", "result": "inactive"}, {"measurement": "Potency", "setting": "Tov112D", "result": "inactive"}]}
{"smiles": "CC#CC(=O)Nc1ccc2ncnc(Nc3cccc(Br)c3)c2c1", "values": [{"measurement": "Potency", "setting": "Tov-21-G", "result": "14.1 µM (active)"}, {"measurement": "Potency", "setting": "Tov112D", "result": "12.6 µM (active)"}]}
